# CBX7 AlphaScr: CBX7 chromodomain binding inhibitors, primary screen, biochemical, AlphaScreen; AlphaScreen His6-CBX7 / biotin-H3K27me3 peptide binding; active compounds read low; normalised signal (fraction of DMSO) (test concentration not listed); hit rate 1.1% among 66,000; AID 1224903, 2016; in the data active = normalised signal below about 0.5
# Target sequence (O95931 whole entry, looked up): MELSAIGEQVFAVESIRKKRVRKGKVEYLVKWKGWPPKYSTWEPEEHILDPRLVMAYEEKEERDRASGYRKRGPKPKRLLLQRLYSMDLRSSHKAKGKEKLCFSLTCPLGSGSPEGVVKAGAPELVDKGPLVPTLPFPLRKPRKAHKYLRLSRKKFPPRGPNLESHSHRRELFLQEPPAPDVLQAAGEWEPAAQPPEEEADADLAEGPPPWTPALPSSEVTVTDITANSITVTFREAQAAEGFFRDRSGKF
# Numbers without * were called inactive; ! = not active in a repeat. Shown is part of a subset that was picked to be rich in hits.
SMILES,CBX7 AlphaScr
Cc1ccc(C)c(NC(=O)CSc2nccn2-c2ccc(Cl)cc2)c1,0.8
CCC(Cc1ccccc1)NC(=O)CN1C(=O)COc2ccc(S(=O)(=O)N(CC)CC)cc21 (stereo unspecified),1
Cc1ccc2c(c1)c(=O)c(C(=O)c1ccccc1)cn2Cc1ccc(F)cc1,0.71
COc1ccc(NC2c3ccccc3C(=O)N2c2ccc(Cl)cc2)cc1OC (stereo unspecified),0.54
O=C(NCc1ccccc1Cl)c1ccc(CNc2c(NC3CCCC3)c(=O)c2=O)cc1,0.98
COc1cccc(CNc2ccc3c(c2)nc(C)n3Cc2ccccc2)c1OC,0.31*
COC(=O)c1cccc(CNCCc2c(C)[nH]c3ccc(OC)cc23)c1,0.7
CCOc1ccc(NC(=O)c2cc3c(-c4ccc(Cl)cc4)nn(C)c3s2)cc1,1.1
COc1ccc(CN(C)CCc2ccccn2)cc1,0.69
COc1ccc(-c2csc(Nc3ccc(S(N)(=O)=O)cc3)n2)cc1C,0.55
O=C(CN1C(=O)COc2ccc(S(=O)(=O)N3CCCCCC3)cc21)NCCN1CCOCC1,1
Cc1cc(C)n(-c2nc3ccccc3nc2Nc2ccc(N3CCCCC3)cc2)n1,0.42*
COC(=O)c1c(NC(=O)c2cc(Cl)ccc2OC)sc(C)c1C,1.1
COc1ccc(-n2ccnc2SCC(=O)Nc2ccc(Cl)cc2)cc1,0.9
O=C(CN1C(=O)CSc2ccccc21)NCCCN1CCOCC1,0.98
Cc1ccc(-n2cnc3cc(Nc4nnc(-c5ccccc5)c5ccccc45)ccc32)cc1,0.94
Cc1ccc(C)c(-c2csc(Nc3ccc(F)cc3)n2)c1,0.94
Oc1ccccc1-c1nc(-c2ccc(F)cc2)c(-c2ccc(F)cc2)[nH]1,0.7
COc1ccc(N2CCN(c3oc(COc4ccccc4OC)nc3C#N)CC2)cc1,0.55
CCc1ccc(-c2csc(Nc3ncccn3)n2)cc1,1.1
Cc1ccc(C)c(-c2csc(Nc3ncccn3)n2)c1,1
CC(=O)Nc1ccc(NC(=O)CC2Oc3ccc(C)cc3NC2=O)cc1 (stereo unspecified),0.99
Nc1nonc1-n1nnc(C(=O)O)c1CSc1nc2ccccc2o1,0.018*
O=C(Cn1nc(Cc2cccnc2)c2ccccc2c1=O)NCc1cccs1,1
COc1ccc(C2CC(=O)C3=C(C2)Nc2ccccc2NC3c2ccncc2)cc1OC (stereo unspecified),1
SMILES,CBX7 AlphaScr
CCOC(=O)c1cnc2c(C)cc(C)cc2c1Nc1ccc(OCC)cc1,1.1
COc1ccc(CN2CC(C(=O)NCc3ccccn3)CC2=O)cc1 (stereo unspecified),0.37*
CN1CCCCc2c(n(Cc3ccccc3)c3ccccc23)C1=O,1
COc1cccc(-c2nn(C)c3sc(C(=O)NC4CCCc5ccccc54)cc23)c1 (stereo unspecified),0.89
CCc1nnc(NC(=O)c2ccc(S(=O)(=O)N(C)Cc3ccccc3)cc2)o1,0.43*
Cc1nc2cc(-c3ccccc3)nn2c(C)c1CCC(=O)NC1CCN(Cc2ccccc2)CC1,1.3
COc1cccc(NC2c3ccccc3C(=O)N2c2cccnc2)c1 (stereo unspecified),1
COc1ccc(-c2csc(Nc3ccc(C)c(Cl)c3)n2)cc1F,0.39*!
Cc1cc(=O)n2nc(N3CCC(C(=O)NCc4ccc(OC(C)C)cc4)CC3)sc2n1,0.99
Oc1cccc(Nc2nc(-c3ccncc3)cs2)c1,0.77
O=C(CCCN1C(=O)c2cccnc2C1=O)Nc1cccc(Cl)c1,0.8
COc1ccc(-c2nnc(Nc3ccc(Cl)c(Cl)c3)c3ccccc23)cc1,1
OC1CCCCC1N1CCC(c2ccccc2)C1 (stereo unspecified),0.76
COc1cc2c(cc1OC)C1C(C(=O)N3CCN(c4ccccn4)CC3)c3ccccc3C(=O)N1CC2 (stereo unspecified),1.1
COC(=O)c1sccc1NC(=O)Cn1ncc2c1-c1ccccc1OC2,0.99
COc1ccc(N2CCN(c3oc(COc4ccccc4F)nc3C#N)CC2)cc1,0.55
CCOCCCNC(=O)c1ccc2c(c1)N(Cc1ccccc1)C(=O)c1ccccc1S2,1
CN(C(=O)Cc1c(C(=O)O)[nH]c2ccccc12)c1cccc(Cl)c1,1.1
CCOc1ccc(N2CCc3c2nc2ccc(Br)cc2c3N)cc1,0.21*
CCCCN(C)S(=O)(=O)c1ccc(C(=O)Nc2nnc(-c3cccs3)o2)cc1,0.68
CCN(CC)S(=O)(=O)c1ccc(C(=O)Nc2nnc(C3CC3)o2)cc1,0.003*
COc1ccc(OC)c(NC(=O)CSc2nnc(Cc3cc(=O)[nH]c(=O)[nH]3)n2-c2ccccc2)c1,1.1
O=C(CN1CCCCC1)Nc1c2c(nc3ccccc13)N(c1cccc(Cl)c1)CC2,1
NC(=O)C1CCN(C(=O)c2ccc3c(=O)n(C4CCCCC4)c(SCc4ccncc4)nc3c2)CC1,0.83
COc1cc(Nc2nc(-c3ccc(-c4ccccc4)cc3)cs2)c(OC)cc1Cl,0.54
COc1ccccc1Nc1cc(C(F)(F)F)nc2c(OC)ccc(OC)c12,0.2*
CCCCSCCCNC(=O)CN1C(=O)COc2ccc(S(=O)(=O)N3CCC(C)CC3)cc21,1

# Screening results from PubChem.
